# mcGAS RapidFire: inhibitors of Mus musculus cyclic GMP-AMP synthase, initial high-throughput assay, cell-free, RapidFire MS. recombinant mouse cGAS, cGAMP by RapidFire MS. inhibition, % at 12.5 µM. 130,000 tested, 0.18% active;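 active = inhibition of cGAS enzyme activity at or above 60%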;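 also: enzyme stimulated by 45 bp dsDNA with ATP and GTP substrates; cGAMP share of summed cGAMP plus half ATP and half GTP signals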
# Target sequence (Q8C6L5 whole entry, looked up): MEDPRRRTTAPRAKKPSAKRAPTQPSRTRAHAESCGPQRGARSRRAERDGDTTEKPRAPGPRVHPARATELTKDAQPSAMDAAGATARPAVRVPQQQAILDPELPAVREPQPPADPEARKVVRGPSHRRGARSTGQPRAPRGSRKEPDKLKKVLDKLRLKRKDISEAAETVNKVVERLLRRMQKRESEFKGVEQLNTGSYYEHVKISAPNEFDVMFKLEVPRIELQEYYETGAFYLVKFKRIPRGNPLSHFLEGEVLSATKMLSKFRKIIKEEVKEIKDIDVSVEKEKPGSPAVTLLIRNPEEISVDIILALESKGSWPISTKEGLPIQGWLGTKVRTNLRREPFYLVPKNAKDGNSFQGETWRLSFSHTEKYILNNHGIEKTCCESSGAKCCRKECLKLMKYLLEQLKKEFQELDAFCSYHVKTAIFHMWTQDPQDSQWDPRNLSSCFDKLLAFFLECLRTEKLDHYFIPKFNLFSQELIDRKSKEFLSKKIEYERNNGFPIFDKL
# Numbers without * were called inactive; ! = not active in a repeat. This is one part of a sample in which hits are shown more often than they occur.
SMILES,mcGAS RapidFire
O=C(CN1CCOc2ccccc2C1)NCCS(=O)(=O)N1CCCC1,71*
CS(=O)(=O)c1nnnn1-c1ccccc1Cl,21
CCOC(=O)c1c(NC(=O)c2cc3ccccc3o2)sc(C(N)=O)c1C,-5
COC(=O)c1ccc(CS(=O)(=O)N2CCCC(N(C)C)C2)cc1 (configuration not stated),1
CC(C)c1nc(NC(=O)CS(=O)(=O)C2CCCC2)n(C)n1,-3
O=c1/c(=C/c2ccc(N3CCOCC3)cc2)sc2nc3cc(Br)cnc3n12,81*
N#Cc1ccccc1NC(=O)C1=COCCO1,-8
O=c1c(O)c(-c2cc(O)c(O)c(O)c2)oc2cc(O)cc(O)c12,94*
O=C(/C=C/c1cccs1)N1CC[C@@H](N2CCN(c3ccccc3F)CC2)[C@H](O)C1,4
COc1ccccc1CNC(=O)NC(c1ccccc1)c1nc(C)no1 (configuration not stated),10
Cc1ccc(N2Cc3ccccc3C2=O)cc1,-5
Cc1cc(O)c(C2=Nc3cc(C(F)(F)F)ccc3SC(c3ccc(O)c([N+](=O)[O-])c3)C2)c(=O)o1 (configuration not stated),67*
COc1ccc(C2=C(C)N([O-])C(C)(C)[N+]2=O)cc1,-7
O=C(O)C1Sc2[nH]c(=O)sc2C2c3cc(Cl)cc(Cl)c3OC(=O)C12 (configuration not stated),57
O=C1/C(=C\c2cccnc2)CSc2ccc(Br)cc21,6
O=C(Nc1ccc(F)cc1Br)c1ccccc1C(F)(F)F,-20
CC1C(c2cccs2)=[N+]([O-])C(C)(c2ccc(Br)cc2)N1O (configuration not stated),-19
O=C1OC(c2ccccc2)OC(=O)C1=C/C=C/c1ccccc1 (configuration not stated),88*
CCN(CC(=O)NCc1cccnc1)Cc1cccc2c1OCCO2,0
NC(=O)c1c(NC(=O)CSCC(=O)O)sc2c1CCCC2,-3
CC1CCCN(C(=O)c2ccc(Br)o2)C1 (configuration not stated),54
COCCOc1ccccc1-n1c(C)c(C)n2c3c(=O)n(C)c(=O)n(C)c3nc12,-4
CC1=C(c2ccccc2)[N+](=O)C2(CCCC2)N1[O-],64*
CC(=O)N1CCC(N2CCN(c3ccncc3F)CC2)CC1,62*
CCN(CC)CCNc1ccc(CO)c2sc3ccccc3c(=O)c12,66*!
SMILES,mcGAS RapidFire
CCCOC1CCCN(Cc2cnc(S(=O)(=O)C3CCCC3)n2CCCOC)C1 (configuration not stated),5
Cc1ccc(Cl)cc1NC(=O)Cn1c[n+](C)c2ccccc21,2
SCc1nc2c3ccccc3ncn2n1,95*
CC1(C)CN(CC(=O)NC2(C#N)CCCC2)CCS1=O (configuration not stated),-1
S=c1[nH]nc2c3cnn(-c4ccccc4)c3ncn12,-3
COc1ccc(-c2cnnc(NCCCSC)n2)c(OC)c1,-7
CC(c1ccc(-n2cncn2)cc1)N(C)Cc1cc(F)cc2cccnc12 (configuration not stated),-6
Nc1nncn1C(=O)c1ccc(Br)o1,82*
CC1COC(c2ccccc2)CN1C(=O)c1cccnc1Cl (configuration not stated),-2
Cc1cc(O)c(C2=Nc3ccccc3SC(c3ccc([N+](=O)[O-])cc3)C2)c(=O)o1 (configuration not stated),-4
COC(=O)c1cc(N2CCOCC2)ccc1NC(=O)C(C)Oc1ccc(C)cc1 (configuration not stated),-2
Cc1cn2c3c(=O)n(Cc4ccc(Cl)cc4Cl)c(=O)n(C)c3nc2n1CCN1CCOCC1,-11
O=C(O)CC1C(=O)NCCN1Cc1cccc(Oc2ccccc2)c1 (configuration not stated),-12
COc1ccc(C(C)=O)cc1CN1C(=O)C(C)ON=C1c1ccco1 (configuration not stated),-6
COCCC1(C(=O)Nc2cc(CSC)ccn2)CCC1,-4
CS(=O)(=O)c1ccc(CN2C(=O)C(Cc3ccccc3)ON=C2c2cccc(F)c2)cc1 (configuration not stated),-4
CCC1(CC)N([O-])C(C)=C(c2ccccc2)[N+]1=O,79*
COc1ccc(NS(=O)(=O)c2cc(C)ccc2C)cc1OC,-9
Cc1ccc(/C(=C2\OC(=O)c3ccccc32)[N+](=O)[O-])c(C)c1,5
O=c1c(O[C@@H]2O[C@H](CO)[C@H](O)[C@H](O)[C@H]2O)c(-c2ccc(O)c(O)c2)oc2cc(O)cc(O)c12,10
Cc1nnc2sc(-c3cccc(NC(=S)NC(=O)c4cc5ccccc5o4)c3)nn12,-5
CC(NC(=O)NCc1cccnc1)c1ccc(Cl)c(Cl)c1 (configuration not stated),3
O=C(CSc1nnc(-c2cccs2)n1C1CC1)N1CCCC2CCCCC21 (configuration not stated),-1
Nc1c(C=C2C=CC(=O)C=C2)c(=O)nc2sc(-c3ccccc3)nn12,51
CCC(CC)c1cc(CNC(=O)c2cccc(-n3cncn3)c2)on1,-7
SMILES,mcGAS RapidFire
NC(=O)CC(N)=S,92*
Cc1ccc2oc(N3CCN4CCNC(=O)C4C3)nc2c1 (configuration not stated),-16
NC(=S)CC(=O)N1CCOCC1,-9
CCCCC(=O)Nc1ccc(N2CCOCC2)cc1,-6
COc1ncccc1NC(=O)NC1(c2ccc(Cl)cc2)CCC1,-6
Cc1nc2c3ccccc3ncn2n1,-2
Nc1c2c(nc3ccccc13)CCCC2,-6
Cc1cccc(NC(=O)c2ccccc2Cl)c1C(=O)N1CCCC1,-13
Cn1c(=O)c2c(nc(CN3CCOCC3)n2Cc2ccc(Cl)c(Cl)c2)n(C)c1=O,-3
CC(c1cccc(O)c1)N(C)C(=O)c1ccc(CNC(=O)OC(C)(C)C)o1 (configuration not stated),5
N#Cc1ccc([N+](=O)[O-])c(O)c1,-8
Oc1ccc2ccccc2c1SSc1c(O)ccc2ccccc12,66*
Cc1cccnc1NC(=O)NC1(c2ccc(F)cc2)CCC1,78*
O=c1c(O)c(-c2ccccc2)[nH]c2ccccc12,-10
Cc1nc(CCN)cc(N2CC3C[C@@H]4CC2C[C@H](C3)C4)n1,9
CC(C)Cc1cc(-c2nn3c(-c4cnccn4)nnc3s2)n[nH]1,88*
Cc1cccc(NC(=O)c2ccc3nn(CC(=O)N4CCc5ccccc5C4)c(=O)n3c2)c1,-12
CC1CN(C)CCN1C(=O)Nc1nc(-c2ccco2)cs1 (configuration not stated),-9
CC(C)Cc1cc(-c2nn3c(-c4cccnc4)nnc3s2)n[nH]1,-5
CCc1[nH]c2c(CNCc3nc4ccccc4[nH]3)cc(F)cc2c1C,-6
N#CC(NC(=O)c1[nH]ncc1Br)c1cccc(Cl)c1 (configuration not stated),-17
Cc1cc(C)n(CCNc2nc3ccccc3s2)n1,-2
Cc1ccncc1NS(=O)(=O)CCc1ccccc1,-3
CC(C)CCN(CCC#N)C(=O)c1nccc2ccccc12,2

# Compound activity deposited in PubChem BioAssay by Fisher Drug Discovery Resource Center.
